Source: PubChem BioAssay
ATXN viability: Viability Counterscreen for Primary qHTS for Inhibitors of ATXN expression; S2 cells (HEK-293 line with an ATXN2-luciferase reporter) viability, CellTiter-Fluor protease fluorescence, 24 h; Potency, µM (highest dose often 56.7 µM), most hits filed as cytotoxic; 0.49% of 400,000 active; also: potency is read from the fitted curve at half-maximal effect; nearly all actives have a fitted effect of over 40% in size
HepG2 viability: qHTS for Inhibitors of TGF-b: Cytotox Counterscreen. HepG2 CAGA-GFP viability, ATP luminescence, 18 h. Potency, µM (doses to about 46.1 µM), for inactives: at the highest dose activity change, negative = cytotoxicity, actives largely listed as cytotoxic. 0.76% of 410,000 active. AID 588856, 2011; also: potency is read from the fitted curve at half-maximal effect
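HepG2 CAGA-GFP cells (1000/well, DMEM with 1% FBS) received compound, then TGF-beta at 500 pg/mL final, and were incubated 18 hours at 37 degrees C. Viability was read by CellTiter-Glo luminescence. Media-only wells were set as complete cell-killing and DMSO as no toxicity.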
D3 antag: qHTS of D3 Dopamine Receptor Antagonist: qHTS; AID 652054, 2013; D3R cells, DiscoveRx beta-arrestin luminescence, antagonist mode; active compounds read low; max response, negative = inhibition, %; D(3) dopamine receptor (Homo sapiens), P35462; 2.5% of 360,000 active; in the data active = max response below about -50%; inconclusive = no clear call, values can overlap the other calls; also: % is scaled to controls: 0 for no effect and ±100 for the full control effect
Target sequence (P35462 whole entry, looked up): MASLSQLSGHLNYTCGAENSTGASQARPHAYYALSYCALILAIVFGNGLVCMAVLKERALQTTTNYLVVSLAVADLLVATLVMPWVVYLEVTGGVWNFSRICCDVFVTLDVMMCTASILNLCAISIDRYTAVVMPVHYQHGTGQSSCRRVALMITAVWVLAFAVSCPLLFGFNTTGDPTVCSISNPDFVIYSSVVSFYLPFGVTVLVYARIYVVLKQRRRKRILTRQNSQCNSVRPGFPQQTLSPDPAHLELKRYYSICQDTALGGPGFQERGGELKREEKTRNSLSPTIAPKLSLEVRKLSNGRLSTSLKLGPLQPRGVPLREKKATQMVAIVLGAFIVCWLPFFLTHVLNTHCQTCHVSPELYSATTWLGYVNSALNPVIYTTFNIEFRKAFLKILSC
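Cells plated overnight at 1500 cells/well, then exposed to library compounds with dopamine controls for 90 minutes at 37 degrees C. DiscoveRx reagent added for 30–60 minutes at room temperature; luminescence read, quantitative HTS format.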
TGFb inhibitor: qHTS for Inhibitors of TGF-b; HepG2 CAGA-GFP TGF-b/SMAD3 reporter, GFP fluorescence, 18 h; TGF-beta stimulated, 500 pg/mL final; Potency, µM (titrated, usually from 46.1 µM), for inactives: at the highest dose activity, negative = inhibition, usual class: inhibitors; 1.2% of 410,000 active; AID 588855, 2011; also: potency is read from the fitted curve at half-maximal effect; % is scaled to controls: 0 for no effect and ±100 for the full control effect; nearly all actives have a fitted effect of over 65% in size
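Using HEPG2 CAGA-GFP reporter cells at 1000 cells/well, we pinned test compounds, stimulated with recombinant TGF-beta (500 pg/mL final) and measured total well GFP after 18 h.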
ATXN2 expr inh: Primary qHTS for Inhibitors of ATXN expression. HEK-293 ATXN2-luciferase reporter, luminescence, 24 h. Potency, µM (doses to about 57 µM), for the others: at the top dose activity change, negative = inhibition, hits mostly inhibitors. 0.72% of 360,000 active; also: potency is read from the fitted curve at half-maximal effect; % is scaled to controls: 0 for no effect and ±100 for the full control effect; nearly all actives have a fitted effect of over 55% in size
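ATXN2-luciferase reporter cells (luciferase flanked by upstream and downstream ATXN2 gene portions) were treated 24 h at 37 °C with compounds at up to 57 uM. SteadyGlo luminescence gave expression; GF-AFC fluorescence gave viability.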
D3 ag: qHTS of D3 Dopamine Receptor Agonist: qHTS; D(3) dopamine receptor (Homo sapiens), P35462; D3R DiscoveRx beta-arrestin cells, luminescence, 90 min; max activation, %; 0.58% of 410,000 active; in the data active = max activation above about 30%; also: 0% is about no effect
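Agonist-mode cell screen: cells plated at 1500/well and incubated overnight at 37 °C, then exposed to library compounds for 90 min at 37 °C. Detection reagent was added for 30–60 min at room temperature, and luminescence was read.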
The depositor's hits bear a star. In the library only some 4.8% were active in any assay of this set; here they are far more common. Unless noted, calls follow the shape of the dose curve; as a rule, active = well fitted curve in the direction sought with a large enough effect; inconclusive = small, poorly fitted or top-dose-only effect, or another doubt; inactive = no such curve, though single readings can be large; an effect the other way counts as inactive or inconclusive.

What do the screens show for `COc1ccccc1-c1ncn(Cc2cccc(-c3ccccc3)c2)c1CC(C)C`?
ATXN viability: 11µM*; D3 antag: 5; ATXN2 expr inh: 11µM*; D3 ag: -2

What do the screens show for `O=C(CN1C(=O)c2ccccc2C1=O)N1CCN(C(=O)c2ccco2)CC1`?
ATXN viability: inactive; HepG2 viability: 9%; D3 antag: -11; TGFb inhibitor: 2%; ATXN2 expr inh: 3%; D3 ag: -9

Results for Brc1ccc(/C=C2\C=Cc3ccccc32)cc1 ?
HepG2 viability: -33%; TGFb inhibitor: -7%

Results for COc1ccc(C(=O)N2CCC3(CC2)c2ccccc2[C@@H](NC(=O)c2ccccn2)[C@@H]3OC)c(O)c1 ?
ATXN viability: inactive

What do the screens show for `Cc1c(C(=O)O)c(O)cc2c1C(=O)c1c(O)c([C@H]3O[C@H](CO)[C@@H](O)[C@H](O)[C@H]3O)c(O)c(O)c1C2=O`?
HepG2 viability: 3%; TGFb inhibitor: 3%

How did CC(C)N1CCC(N2CCN(CCCc3ccccc3)CC2CCO)CC1 (configuration not stated) do in these assays?
ATXN viability: inactive; HepG2 viability: 3.2µM*; D3 antag: 6; TGFb inhibitor: 1%; ATXN2 expr inh: -18%; D3 ag: -8

How did CN1C(=O)c2ccccc2Sc2ccc(NC(=O)NCc3ccc(Cl)cc3)cc21 do in these assays?
HepG2 viability: -3%; TGFb inhibitor: -3%; D3 ag: -8

What do the screens show for `COc1cc(CN2CCCC(C(=O)c3ccc(C(C)(C)C)cc3)C2)cc(OC)c1O` (configuration not stated)?
ATXN viability: inactive; HepG2 viability: -29%; D3 antag: -59*; TGFb inhibitor: 0%; ATXN2 expr inh: 4%; D3 ag: -22

How did Cc1ccccc1-c1nnc(C2CCN(S(=O)(=O)c3ccc(Cl)cc3)CC2)o1 do in these assays?
ATXN viability: 3.5µM*; HepG2 viability: -40%; TGFb inhibitor: -15%; ATXN2 expr inh: inconclusive; D3 ag: -2

How did CC[N+](CC)(CC)c1ccc(/C=C/c2ccc3ccccc3n2)cc1 do in these assays?
HepG2 viability: 10µM*; TGFb inhibitor: 6.3µM*

How did Cc1ccccc1N1C(=O)CC(Sc2nnc(-c3ccccc3)o2)C1=O (configuration not stated) do in these assays?
ATXN viability: inconclusive; HepG2 viability: -19%; D3 antag: -79*; TGFb inhibitor: inconclusive; ATXN2 expr inh: -17%; D3 ag: -11

What do the screens show for `N#Cc1ccc(OCC(O)CN2CCN(C(c3ccccc3)c3ccccc3)CC2)cc1` (configuration not stated)?
ATXN viability: inactive; HepG2 viability: -26%; D3 antag: -54*; TGFb inhibitor: -8%; ATXN2 expr inh: -11%; D3 ag: -24

How did Cc1ccc(C(=O)Nc2cccc(C(F)(F)F)c2)cc1Nc1cnccn1 do in these assays?
ATXN viability: inactive; HepG2 viability: -36%; D3 antag: -17; TGFb inhibitor: inconclusive; ATXN2 expr inh: 0%; D3 ag: -8

Results for Clc1ccc(OCCCN2CCCC2)cc1Cl ?
ATXN viability: inactive; HepG2 viability: -2%; D3 antag: -66*; TGFb inhibitor: -11%; ATXN2 expr inh: -14%; D3 ag: -36

What do the screens show for `CC1=NN(C(N)=S)C(=O)C1N=Nc1ccccc1O` (configuration not stated)?
ATXN viability: inactive; HepG2 viability: -1%; D3 antag: 2; TGFb inhibitor: 17%; D3 ag: 0

Results for c1ccc(-c2nc(NCC3CCCO3)c3ccccc3n2)nc1 (configuration not stated) ?
HepG2 viability: -25%; D3 antag: -53*; TGFb inhibitor: -16%; D3 ag: 0
